Screening data deposited in PubChem BioAssay by National Center for Advancing Translational Sciences (NCATS).
This is a sample that favours compounds with a hit; in the whole collection about 19% have one here.
DT40 TDP1 CPT – DT40-hTDP1 cell growth loss with CPT; 420,000 compounds, 12% hits; Potency, µM (series often up to 46.2 µM), for the others: at the highest dose activity change, negative = growth inhibition, most hits filed as inhibitors; chicken DT40 Tdp1-/-;hTDP1 cells + 20 nM CPT, ATP luminescence, 48 h; further: potency means the concentration at half of the fitted maximal effect; nearly all actives have a fitted effect of over 55% in size
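Cell growth measured by CellTiter-Glo luminescence after a minimum 48 h, 37 C compound exposure with 20 nM CPT in Tdp1-knockout DT40 cells stably expressing hTDP1, seeded 400/well; qHTS titration format.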
HT1080NT lethal – kills 2HG-producing HT-1080-NT fibrosarcoma cells. Potency, µM (series often up to 46.1 µM), inactives show at the top dose activity, negative = less viability, hits mostly cytotoxic. HT-1080-NT fibrosarcoma viability, CellTiter-Glo ATP luminescence, 48 h. 360,000 compounds, 1.6% hits;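 further: NT is the 2HG producing partner of a matched IDH1 knockdown line; potency means the concentration at half of the fitted maximal effect; 0% = DMSO-treated cells and -100% = media-only wells without cells; nearly all actives have a fitted effect of over 55% in size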
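Compounds were tested in concentration-response format on HT-1080-NT cells for 48 hours at 37 degrees C. Cell viability came from CellTiter-Glo luminescence; curves were classified by r2, response magnitude and activity.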
HT1080 IDH1KD tx – kills HT-1080 cells with IDH1 knockdown; HT-1080 IDH1 knockdown viability, ATP luminescence, 48 h; Potency, µM (doses to about 46.1 µM), for the others: at the top dose activity, negative = toxicity, hits mostly cytotoxic; 360,000 compounds, 2% hits; AID 686971;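 further: potency means the concentration at half of the fitted maximal effect; 0% = DMSO wells and -100% = cell-free medium wells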
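Knockdown cells (IDH1KD HT-1080) received compounds 2 h after plating at 750 cells/well and were kept 48 h at 37 °C in 5% FBS RPMI. A CellTiter-Glo luminescence read gave % activity for curve fitting.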
TDP1 cell noCPT – qHTS for Inhibitors of human tyrosyl-DNA phosphodiesterase 1 (TDP1): qHTS in cells in absence of CPT; DT40 Tdp1-/- hTDP1 cells, no CPT, ATP luminescence, 48 h; Potency, µM (series often up to 46.2 µM), without a hit: top-dose activity change, negative = growth inhibition, actives largely listed as inhibitors; 420,000 compounds, 15% hits; further: potency means the concentration at half of the fitted maximal effect; nearly all actives have a fitted effect of over 55% in size
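Compound effects on proliferation are scored in DT40 Tdp1-/-;hTDP1 cells in the absence of CPT. ATP levels (CellTiter-Glo luminescence) are recorded after a ≥48 hr, 37 °C incubation.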
IL-1B inflam inh – inhibitors of inflammasome signaling (IL-1 beta secretion) | THP-1 LPS/ATP IL-1B secretion, AlphaLISA, 16 h; stronger effect = lower value | activity change, % at 57.5 µM | 360,000 compounds, 4.7% hits; in the data active means activity change below about -50%; inconclusive means mostly about -30% to -49%
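THP-1 cells pretreated 1 hr with compounds (up to 57.5 uM final), then stimulated with LPS (250 ng/mL final) plus ATP (1.25 mM final); secreted IL-1B measured by AlphaLISA after 16 hr, decreased signal indicating inhibition.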
* marks the source's active call; other numbers are inactive results; [ ] = remark or other dose. Unless noted, the call rests on the fitted dose curve; in most records, active means well fitted curve in the direction sought with a large enough effect; inconclusive means small, poorly fitted or top-dose-only effect, or another doubt; inactive means no such curve, though single readings can be large; an effect the other way counts as inactive or inconclusive. Unless noted, on the % scale 0 is the no-effect control and ±100 the full control effect.

O=C(CCCN1C(=O)c2cccc3cccc(c23)C1=O)Nc1ccon1 was read as DT40 TDP1 CPT 4%, HT1080NT lethal 27%, HT1080 IDH1KD tx 17%, TDP1 cell noCPT -2% and IL-1B inflam inh -2.
CC1CCCN(CC(O)COc2ccc(Cl)cc2)C1 (centres undefined) was read as DT40 TDP1 CPT -11%, HT1080NT lethal 5%, HT1080 IDH1KD tx -20%, TDP1 cell noCPT -12% and IL-1B inflam inh -1.
For CCC(=O)N1CCc2cc(S(=O)(=O)CCC(=O)NCc3ccc(F)cc3)ccc21 the results were DT40 TDP1 CPT 6.5µM* and TDP1 cell noCPT 3.3µM*.
O=[N+]([O-])c1ccccc1N/N=C\c1ccccc1Cl was read as DT40 TDP1 CPT -17%, HT1080NT lethal 5%, HT1080 IDH1KD tx 11%, TDP1 cell noCPT -16% and IL-1B inflam inh -3.
For COc1ccc(Nc2nc(C(=O)NCCCN3CCOCC3)cs2)cc1 the results were DT40 TDP1 CPT -3%, HT1080NT lethal 10%, HT1080 IDH1KD tx 7%, TDP1 cell noCPT -2% and IL-1B inflam inh -6.
For CCC(CC)C(=O)NCc1ccc2c(c1)cc(C)n2C the results were DT40 TDP1 CPT 10µM*, HT1080NT lethal inconclusive, HT1080 IDH1KD tx -17%, TDP1 cell noCPT inconclusive and IL-1B inflam inh 17.
Cc1ccc(NS(=O)(=O)c2cc(C(=O)Nc3cccc([N+](=O)[O-])c3)ccc2C)cc1 was read as DT40 TDP1 CPT inconclusive, HT1080NT lethal -9%, HT1080 IDH1KD tx inconclusive, TDP1 cell noCPT inconclusive and IL-1B inflam inh -80*.
Screening COc1ccc(C(C)(C)C)cc1NC(=S)NCCN1CCOCC1 returned DT40 TDP1 CPT -1%, HT1080NT lethal 7%, HT1080 IDH1KD tx 0%, TDP1 cell noCPT -2% and IL-1B inflam inh -5.
`CCOc1ccc(NC(=O)C2CC(=O)OC2c2ccccc2)cc1` (centres undefined) gave DT40 TDP1 CPT 10%, HT1080NT lethal 14%, HT1080 IDH1KD tx 0%, TDP1 cell noCPT 2% and IL-1B inflam inh 16.
Screening COc1ccc(C(=O)NNC(=O)c2ccccc2[N+](=O)[O-])cc1 returned DT40 TDP1 CPT -15%, HT1080NT lethal 20%, HT1080 IDH1KD tx 19%, TDP1 cell noCPT 4% and IL-1B inflam inh 1.
For NC(=O)c1ccsc1NC(=O)COC(=O)C1CC2CCCC(C1)C2=O (centres undefined) the results were DT40 TDP1 CPT -3%, HT1080NT lethal -7%, HT1080 IDH1KD tx -5%, TDP1 cell noCPT -6% and IL-1B inflam inh 20.
For C=CCn1c(SCC(=O)Nc2ccc3c(c2)OCO3)nnc1-c1ccccc1O the results were DT40 TDP1 CPT inconclusive, HT1080NT lethal 8%, HT1080 IDH1KD tx -1%, TDP1 cell noCPT -17% and IL-1B inflam inh -3.
Screening O=C(NCc1ccc(C(F)(F)F)cc1)C12CN(Cc3ccccc3)CC1C(c1cccc([N+](=O)[O-])c1)=NO2 (centres undefined) returned DT40 TDP1 CPT -103%, HT1080NT lethal 15%, HT1080 IDH1KD tx 4%, TDP1 cell noCPT 16µM* and IL-1B inflam inh -16.
CN(C)CCNC(=O)c1cccc(-c2cccc3nncn23)c1 was read as DT40 TDP1 CPT -20%, HT1080NT lethal 0%, HT1080 IDH1KD tx 22%, TDP1 cell noCPT -1% and IL-1B inflam inh -16.
For CCOc1ccc2nc(NC(=O)CN3CCC(n4nnc5cc(C(F)(F)F)ccc54)CC3)sc2c1 the results were DT40 TDP1 CPT 15µM*, HT1080NT lethal -20%, HT1080 IDH1KD tx inconclusive, TDP1 cell noCPT 23µM* and IL-1B inflam inh 21.
For Cc1cc(C)c(NC(=O)CSc2nnc3[nH]c(=O)cc(C)n23)c(C)c1 the results were DT40 TDP1 CPT -4% and TDP1 cell noCPT 2%.
`CCOc1ccccc1CNC(=O)c1oc2c(c1C)-c1nn(Cc3cccc(Cl)c3)cc1CC2` gave DT40 TDP1 CPT inconclusive and TDP1 cell noCPT 21µM*.
For COc1ccccc1CN1CC[C@@]2(CCCN(S(C)(=O)=O)C2)C1 the results were DT40 TDP1 CPT inconclusive and TDP1 cell noCPT 1%.
For CCOc1ccccc1NC(C)C(=O)Nc1cc(C(F)(F)F)ccc1N1CCOCC1 (centres undefined) the results were DT40 TDP1 CPT inconclusive, HT1080NT lethal -3%, HT1080 IDH1KD tx -24%, TDP1 cell noCPT 18µM* and IL-1B inflam inh 11.
Screening O=c1[nH]c(CN2CCCCC2)nc2c1C1(CCCCC1)Cc1ccccc1-2 returned DT40 TDP1 CPT 13µM*, HT1080NT lethal 18%, HT1080 IDH1KD tx 10%[9.24 µM], TDP1 cell noCPT 13µM* and IL-1B inflam inh 14.
`Cc1ccc(-n2cc(CNCCn3nc(C)cc3C)c(-c3ccc(F)cc3)n2)cc1` gave DT40 TDP1 CPT 15µM*, HT1080NT lethal 21µM*, HT1080 IDH1KD tx inconclusive, TDP1 cell noCPT 23µM* and IL-1B inflam inh -91*.
Screening O=C(CNC(=S)N(CCCN1CCOCC1)Cc1cccs1)NC1CCCCC1 returned DT40 TDP1 CPT -11%, HT1080NT lethal -1%, HT1080 IDH1KD tx -8%, TDP1 cell noCPT -6% and IL-1B inflam inh 7.
For Cc1ccc(Cl)cc1N1CCN(c2cccc[n+]2C)CC1 the results were DT40 TDP1 CPT inconclusive, HT1080NT lethal inconclusive, HT1080 IDH1KD tx -28%, TDP1 cell noCPT 26µM* and IL-1B inflam inh -11.
Screening CCOC(=O)C(=O)N(C)c1c(CC)nc2c(OCCC3CCCCC3)cccn12 returned DT40 TDP1 CPT inconclusive, HT1080NT lethal -8%, HT1080 IDH1KD tx -21%, TDP1 cell noCPT 18µM* and IL-1B inflam inh -24.
For Cc1cc(O)c(-c2cc(C(=O)Nc3ccc(S(=O)(=O)N4CCOCC4)cc3)[nH]n2)cc1C the results were DT40 TDP1 CPT inconclusive, HT1080NT lethal 14µM*, HT1080 IDH1KD tx 10µM*, TDP1 cell noCPT 18µM* and IL-1B inflam inh -105*.
For O=C(COC(=O)COc1ccccc1)Nc1cccc([N+](=O)[O-])c1 the results were DT40 TDP1 CPT -6%, HT1080NT lethal -2%, HT1080 IDH1KD tx 0%, TDP1 cell noCPT -12% and IL-1B inflam inh -9.
Cc1ccc(CCNC(=O)CCCn2nc(C)c3c(C)n(-c4ccc(C)cc4)nc3c2=O)cc1 was read as DT40 TDP1 CPT 15µM*, HT1080NT lethal -2%, HT1080 IDH1KD tx -3%, TDP1 cell noCPT inconclusive and IL-1B inflam inh -4.
CCCNc1ccc(-c2nc(-c3ccncc3)no2)cc1[N+](=O)[O-] was read as DT40 TDP1 CPT -17% and TDP1 cell noCPT -5%.
